The list is not random: actives were taken first. Their share in the collection is about 2.9%.
Myeloid diff 2 – myeloid differentiation induction. ER-HoxA9 myeloid progenitors, lysozyme-GFP differentiation, flow cytometry. calls only at 10 µM. actives 1% (n = 360,000);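 active = normalized GFP-positive differentiation at or above the plate's own cutoff, the solvent-only control mean plus 3 SD; inconclusive = no clear call, values can overlap the other calls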;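 note: cells exposed to compound for four days before flow analysis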
ABHD5-PLIN5 inh – ABHD5-PLIN5 protein interaction inhibition. Split G. princeps luciferase complementation, luminescence, 4 h. inhibition, % at 4 µM. actives 0.78% (n = 360,000). AID 602281;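 active = inhibition above the mean inhibition across every tested compound plus 3 SD, cut at about 22% in these data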;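 note: 0% = DMSO only wells and the 100% control is not disclosed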
H9c2 protect – protects H9c2 cardiomyocytes from peroxide injury; H2O2 injury protection, ATPLite, 2 h; protection from H2O2 cell death, % at 20 µM; actives 0.63% (n = 360,000); AID 588492;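 active = compounds giving at least 50% protection of heart cells from peroxide-induced death in the single-dose screen, raw or plate-pattern-corrected value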;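 note: 0% = DMSO wells with peroxide and 100% = DMSO wells without peroxide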
HGIII-sPLA2 inh – Inhibits HGIII-sPLA2 liposome hydrolysis, primary screen; Q9NZ20; QFRET BODIPY PC-A2 liposome hydrolysis, fluorescence; inhibition, % at 12.2 µM; actives 0.56% (n = 370,000); AID 743126;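 active = inhibition above mean plus 3 SD of compounds lying within the high and low control bounds, cut at about 19% in these data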;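 note: 0% = median of test compound wells and 100% = no enzyme DMSO wells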
Rtt109 Vps75 – C. albicans Rtt109 histone acetyltransferase inhibition; Q5AAJ8; purified Rtt109/Vps75, ThioGlo CoA-SH fluorescence, 4 h; inhibition, % at 34.9 µM; actives 0.16% (n = 330,000);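 active = inhibition of at least 50% in every replicate; inconclusive = best replicate reaches 50% inhibition but some replicates fall short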
DAGLB inh – blocks human DAGLB lipase activity. HEK293T DAGLB membrane lysate, EnzChek fluorogenic substrate. inhibition, % at 5.17 µM. actives 0.059% (n = 340,000); in the data active = inhibition above about 34%;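 note: 0% = enzyme with vehicle and 100% = wells lacking enzyme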
Target sequence (Q8NCG7 whole entry, looked up): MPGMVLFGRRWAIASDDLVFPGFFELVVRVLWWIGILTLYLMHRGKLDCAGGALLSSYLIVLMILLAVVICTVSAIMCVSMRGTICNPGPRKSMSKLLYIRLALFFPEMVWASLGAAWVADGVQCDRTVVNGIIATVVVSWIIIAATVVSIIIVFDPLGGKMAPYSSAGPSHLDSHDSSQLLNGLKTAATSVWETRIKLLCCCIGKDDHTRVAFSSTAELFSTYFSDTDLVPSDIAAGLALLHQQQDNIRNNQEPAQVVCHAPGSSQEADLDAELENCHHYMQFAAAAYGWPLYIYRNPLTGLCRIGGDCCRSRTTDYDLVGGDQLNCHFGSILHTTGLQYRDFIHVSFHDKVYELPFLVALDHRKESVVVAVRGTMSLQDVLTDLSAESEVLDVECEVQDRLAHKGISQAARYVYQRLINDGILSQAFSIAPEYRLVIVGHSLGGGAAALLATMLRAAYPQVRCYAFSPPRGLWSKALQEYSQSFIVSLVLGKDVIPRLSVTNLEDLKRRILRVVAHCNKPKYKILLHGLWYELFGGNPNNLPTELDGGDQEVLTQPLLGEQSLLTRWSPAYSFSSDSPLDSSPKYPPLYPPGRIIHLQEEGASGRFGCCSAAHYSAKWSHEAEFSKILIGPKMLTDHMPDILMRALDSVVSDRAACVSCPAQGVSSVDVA
Starred values were filed as active, the others as inactive; i = inactive; ? = inconclusive; / = no result given; + = active, no number.

SMILES	Myeloid diff 2	ABHD5-PLIN5 inh	H9c2 protect	HGIII-sPLA2 inh	Rtt109 Vps75	DAGLB inh
C=CCN1CCc2c(cc(O)c(O)c2Br)[C@@H](c2ccccc2)C1	i	-4	60*	-21	3	4
CC(=O)Nc1cccc(-c2ccnc3c2CC(C(=O)NCc2cccc(Cl)c2)O3)c1 (centres undefined)	+	-3	-1	2	/	/
Cc1ccc(Cl)cc1N1CCN(S(=O)(=O)c2c(C)[nH]c(C)c2C(=O)N2CCCCC2)CC1	i	0	3	-19	36	2
O=C(NC1CCCCCC1)C(=O)NC1CCCC1	i	-1	0	9	16	-1
S=C(NCc1ccco1)Nc1ccc(N2CCOCC2)cc1	i	-2	0	18	2	2
S=c1[nH]nc(-c2cccnc2)n1/N=C/c1ccc(Br)s1	i	0	-2	8	-5	4
COc1ccc(NC(=O)Cn2nnc(C(=O)NCc3cccs3)c2N)cc1Cl	i	1	0	-2	5	-3
COc1cccc(/C=N/Nc2nc(Nc3ccc([N+](=O)[O-])cc3)nc(N3CCCC3)n2)c1O	?	9	20	-3	-7	/
Cc1ccc(S(=O)(=O)N[C@H](C(=O)N2CCC(C(=O)NCC(=O)O)CC2)C(C)C)cc1	i	-1	0	-2	3	5
O=C1NC[C@H](c2ccccc2)OC(=O)[C@H](Cc2ccc(F)cc2)CC/C=C/C[C@H]1CC(=O)N(CCO)Cc1ccccc1	i	1	52*	-31	12	0
N/C(=N\OC(=O)CC1CCCCC1)c1cccc([N+](=O)[O-])c1	i	-9	-17	1	0	-1
Cc1ccc(CNC(=O)CO/N=C/c2ccc3c(c2)OCO3)cc1	i	-2	2	4	14	-5
O=C(COC(=O)CCNS(=O)(=O)c1cccs1)Nc1cc(C(F)(F)F)ccc1Cl	i	-8	1	2	9	-4
CCOC(=O)C1=C(C)NC(C)=C(C(=O)OCC)C1C(=O)OCC(=O)NC1CCCCC1	i	4	83*	-6	-5	0
CCOC(=O)c1c(C)nc2sc3c(=O)n(-c4ccc(C(C)=O)cc4)cnc3c2c1-c1ccc(OC)cc1	i	3	68*	1	6	1
Oc1[nH]c2ccccc2c1N=Nc1ccccn1	i	5	-2	5	-11	1
CCc1ccc(OCC(=O)N/N=C(\C)c2ccc3c(c2)OCCO3)cc1	i	3	-1	-1	8	-4
CCOc1ccc(-n2cc(-c3ccccc3)c3c(=S)nc[nH]c32)cc1	i	3	52*	-3	4	-1
Cc1cc(N(C)/N=C/c2ccccc2O)nc(-c2ccccc2O)n1	i	2	50*	-1	7	-3
O=C1CC(/C=C/c2ccco2)=Nc2ccccc2N1	+	20	7	/	15	4
Cc1nc(SCC(=O)N2CCN(c3ccccc3)CC2)c2oc3ccccc3c2n1	i	2	74*	-1	15	-7
O=C(O)c1cc(-c2ccco2)[nH]n1	i	5	1	2	-22	0
COC(=O)c1ccccc1NC(=O)/C=C/c1cc(OC)c(OC)c(OC)c1	i	4	57*	11	-5	-11
CCCNC(=O)COC(=O)c1ccc(OCC(=O)Nc2ccccc2OC)c(OC)c1	i	-5	2	5	0	-1
Cc1ccc(/C=N/Nc2nc(Cl)c(Cl)cc2Cl)s1	i	-2	-4	8	-2	-3
SMILES	Myeloid diff 2	ABHD5-PLIN5 inh	H9c2 protect	HGIII-sPLA2 inh	Rtt109 Vps75	DAGLB inh
CCc1cc(/C(Cc2ccc3ccccc3n2)=N\O)c(O)cc1O	i	-14	-26	-52	12	-2
S=C(NCc1ccc2c(c1)OCO2)NCc1ccc2c(c1)OCO2	i	2	-1	8	-1	2
COc1cccc(C(=O)Nc2ccc(-c3nc4ccccc4o3)c(O)c2)c1	i	-4	2	2	-170	-5
CCOC(=O)c1ccc(NC(=O)NNC(=O)CCc2ccc(OC)cc2)cc1	+	1	1	-10	23	-3
O=C(CN1CC(=O)Oc2ccccc21)OCC(=O)c1ccc(Br)cc1	i	-1	57*	4	21	-3
CCCCCn1c(CNC(=O)COC)nc2ccccc21	i	10	-4	0	0	-3
CN(c1ccc(F)cc1)S(=O)(=O)c1ccc(Cl)c(C(=O)NCc2ccco2)c1	+	0	-1	5	-1	0
O=C(CSc1nnc(-c2cnccn2)n1-c1ccccc1)Nc1ccc2cn[nH]c2c1	/	/	/	-3	/	/
COc1cc(-c2cc(NC=O)c3ncc(-c4cccc(C(F)(F)F)c4)n3c2)cc(OC)c1OC	i	-1	59*	-7	/	/
O=C(/C=C/c1cc[n+](CC(=O)c2ccc3cccc4c3c2CC4)cc1)c1ccc2cccc3c2c1CC3	+	23*	-13	/	-2	21
CCN(CC)S(=O)(=O)c1ccc(-n2cnnn2)c(C)c1	i	1	2	2	3	-5
COc1ccccc1NC(=O)COC(=O)c1ccc2c(c1)OCCO2	i	2	-2	5	7	-7
Cc1nn(C)c(C(=O)Nc2ccn(Cc3c(F)c(F)cc(F)c3F)n2)c1[N+](=O)[O-]	+	1	-3	2	-8	-1
O=C(Oc1ccc(Cl)c2cccnc12)c1cccc([N+](=O)[O-])c1	i	-3	64*	1	-5	4
C/C(=N\NC(=O)c1cc(-c2cccnc2)nc2ccccc12)c1ccccc1O	?	-2	60*	14	-7	3
COc1ccc(NC(=O)c2cc(-c3ccc(OC)c(OC)c3)nc3ccccc23)c(OC)c1	i	2	66*	6	-15	-1
O=C(CC12CC3CC(CC(Br)(C3)C1)C2)Nc1nncs1	i	-1	4	10	-1	0
Cc1nc(-n2nnc3cc(C)c(C)cc32)c2c3c(sc2n1)CCCC3	+	-1	-3	1	3	2
COc1ccccc1NC(=O)OC[C@@H]1CSCCS(=O)(=O)N1	/	/	/	0	/	/
CC1=CC(=O)[C@@H](O)[C@@H](c2ccccc2Br)N1C	i	2	10	3	10	-5
